PubChem BioAssay AID720664 (National Center for Advancing Translational Sciences (NCATS), 2013)
Records with an inconclusive call do not appear. Values without a mark were called inactive. The source made the active and inactive calls. The call rests on the fitted dose curve; in most records, active means well fitted inhibition curve with a large enough effect; inconclusive means small, poorly fitted or top-dose-only effect; inactive means flat fitted curve, though single readings scatter.

Biological target: Galactokinase (Homo sapiens) (UniProt P51570)
Sequence (P51570 whole entry, looked up): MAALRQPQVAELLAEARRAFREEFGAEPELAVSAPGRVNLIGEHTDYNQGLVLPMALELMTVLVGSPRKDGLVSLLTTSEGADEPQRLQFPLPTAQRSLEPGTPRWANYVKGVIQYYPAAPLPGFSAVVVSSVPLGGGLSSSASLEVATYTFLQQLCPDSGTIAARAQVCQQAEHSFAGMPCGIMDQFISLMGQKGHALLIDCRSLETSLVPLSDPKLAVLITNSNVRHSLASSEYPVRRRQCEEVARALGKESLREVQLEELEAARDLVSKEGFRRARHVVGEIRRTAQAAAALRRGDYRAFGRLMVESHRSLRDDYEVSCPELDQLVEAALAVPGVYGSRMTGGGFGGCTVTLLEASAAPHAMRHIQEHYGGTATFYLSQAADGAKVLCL
Experiment: qHTS for Inhibitors of Human Galactokinase (GALK): SAR round 3
Settings: ADP detection luminescence, 1 h; series mostly up to 57.5 µM; activity change, negative = inhibition: at the top concentration
Source text: Inherited deficiency of galactose-1-phosphate uridyltransferase (GALT) can result in a potentially lethal disorder called Classic Galactosemia (OMIM 230400). Several lines of evidence indicate that an elevated level of galactose-1-phosphate (gal-1-p), the product of galactokinase (GALK), is a major, if not sole, pathogenic mechanism in patients with classic galactosemia. Therefore, finding inhibitors of GALK is a potential novel therapy for this inherent metabolic disease and is the long term goal of this project. Active compounds observed in the qHTS GALK assay (AID: 1868) were cherry picked and re-screened for validation. GALK (provided by Kent Lai) was assayed using ATP and D-(+)-Galactose (Sigma-Aldrich cat# G0750) as substrates. Promega ADP-Glo technology was used to detect the ADP product formed after the kinase reaction. Kinase reactions with and without GALK were used as negative and positive controls together with Protein Tyrosine Phosphatase CD45 inhibitor (EMD Bioscience cat# 540215) which is shown to inhibit GALK activity. Decrease in activity corresponds to inhibition of the enzyme, the desired outcome for this assay. NIH Molecular Libraries Probe Production Network [MLPCN] NIH Chemical Genomics Center [NCGC] Grant: MH085689-01 PI Name: Kent Lai, University of Utah
Three uL/well of ATP-buffer solution (35 uM ATP, 20mM HEPES pH8.0, 5 mM MgCl2, 60 mM NaCl, 1 mM DTT, 0.01% BSA final concentration) was dispensed into 1536-well, assay plates (Greiner, solid white medium-binding plates) with Aurora Discovery BioRAPTR Flying Reagent Dispenser (FRD; Beckton-Dickenson). Compound and control solution (23 nL) was transferred to the assay plate using the Kalypsys 1536-pin tool apparatus. One uL/well GALK-galactose solution (5 nM GALK, 100 uM galactose, 20 mM HEPES pH8.0, 5 mM MgCl2, 60 mM NaCl, 1 mM DTT, 0.01% BSA final concentration) was then added using the FRD yielding a total kinase reaction volume of 4 uL/ well. After 1 hour of room temperature incubation, 4 uL Kinase-Glo Plus reagent was added for a final assay volume of 8 uL/well. Luminescence was detected with the ViewLux plate reader (Perkin Elmer, Waltham, MA) after 2 min incubation using a 1 sec exposure time and 2x binning.

| SMILES | Potency | activity change, negative = inhibition [%] |
| --- | --- | --- |
| CCC1CCC2(C1)N=C(Nc1nc3ccccc3o1)NC1=C2C(=O)CCC1 (stereo not given) | inactive |  |
| O=C1CCCC2=C1C(c1ccc(Cl)cc1)N=C(Nc1nc3ccccc3o1)N2 (stereo not given) |  | -5.92 |
| Cc1nc(NC2=NC(c3ccccc3Cl)C3=C(CCCC3=O)N2)oc1C (stereo not given) |  | 2.17 |
| O=C1CCCC2=C1C(c1[nH]ncc1Cl)N=C(Nc1nc3cc(Cl)ccc3o1)N2 (stereo not given) |  | 3.78 |
| O=C1CCCC2=C1C(c1[nH]ncc1Cl)NC(=NCCc1cccnc1)N2 (stereo not given) |  | 1.96 |
| CC1=C(C(=O)Nc2noc3ccccc23)C2(CCCC2)N=C(Nc2nc3ccccc3o2)N1 |  | 2.5 |
| O=C1CCCC2=C1C(c1ccccc1I)N=C(Nc1nc3ccccc3o1)N2 (stereo not given) | 6.11 µM (active) |  |
| O=C1CCCC2=C1C(c1[nH]ncc1Cl)NC(=NCCc1ccccc1)N2 (stereo not given) |  | 0.974 |
| O=C1CCCC2=C1C(c1ncccc1Br)N=C(Nc1nc3ccccc3o1)N2 (stereo not given) |  | -27.8 |
| O=C1CCCC2=C1C(c1[nH]ncc1Cl)N=C(Nc1ccccn1)N2 (stereo not given) |  | 0.613 |
| COc1ccccc1C1N=C(Nc2nc3ccccc3o2)NC2=C1C(=O)CCC2 (stereo not given) |  | -17.2 |
| O=C1CCCC2=C1C(c1[nH]ncc1Cl)N=C(Nc1ccccc1)N2 (stereo not given) |  | 1.36 |
| O=C1CCCC2=C1C1(CCCC1)N=C(Nc1nc3ccccc3n1Cc1ccccc1)N2 |  | 6.14 |
| N#CC1=C(Nc2nc3ccccc3o2)OC2=C(C(=O)CCC2)C1c1[nH]ncc1Cl (stereo not given) |  | 1.8 |
| CC1=C(C(=O)NC2CC2)C(c2nn(C)cc2Cl)N=C(Nc2nc3ccccc3o2)N1 (stereo not given) |  | -29.6 |
| CC1=C(C(=O)Nc2nc3ccccc3s2)C(c2nn(C)cc2Cl)N=C(Nc2nc3ccccc3o2)N1 (stereo not given) |  | -5.31 |
| O=C(Nc1ncc([S+](=O)([O-])N2CCOCC2)s1)c1cccc(Br)c1 |  | -2.8 |
| O=C1CCCC2=C1C1(CCCC1)N=C(Nc1nc3cc(Cl)ccc3o1)N2 |  | -24.4 |
| O=C1CCCC2=C1C(c1[nH]ncc1Cl)N=C(Nc1nc3ccccc3s1)N2 (stereo not given) |  | -4.86 |
| O=C1CCCC2=C1C(c1[nH]ncc1Cl)NC(=NCc1ccncc1)N2 (stereo not given) |  | -0.0488 |

| SMILES | Potency | activity change, negative = inhibition [%] |
| --- | --- | --- |
| Cn1ncc(Cl)c1C1N=C(Nc2nc3ccccc3o2)NC2=C1C(=O)CCC2 (stereo not given) |  | -5.52 |
| COc1ccc2oc(NC3=NC(c4[nH]ncc4Cl)C4=C(CCCC4=O)N3)nc2c1 (stereo not given) |  | 3 |
| O=C1CCCC2=C1C(c1cccnc1)N=C(Nc1nc3ccccc3o1)N2 (stereo not given) |  | -15.6 |
| O=C1CCCC2=C1C(c1cccc(Oc3ccccc3)c1)N=C(Nc1nc3ccccc3o1)N2 (stereo not given) |  | -7.55 |
| O=C1CC(c2ccccc2)CC2=C1C1(CCCCC1)N=C(Nc1nc3ccccc3o1)N2 (stereo not given) |  | 3.27 |
| COc1ccc(C2N=C(Nc3nc4ccccc4o3)NC3=C2C(=O)CCC3)cc1 (stereo not given) |  | -7.29 |
| CN1C(=O)NC(c2ccccc2Cl)C2=C1CCCC2=O (stereo not given) |  | -7.27 |
| CC1=C(C(=O)n2ccc3ccccc32)C(c2ccccc2Br)N=C(Nc2nc3ccccc3o2)N1 (stereo not given) |  | -5.19 |
| O=C1CCCC2N=C(Nc3nc4ccccc4o3)CC(c3ccccc3Cl)C12 (stereo not given) |  | 3.86 |
| O=C1CCCC2=C1C(c1cccc(Cl)c1)N=C(Nc1nc3ccccc3o1)N2 (stereo not given) |  | -2.3 |
| O=C1CCCC2=C1C(c1[nH]ncc1Cl)N=C(Nc1ccn[nH]1)N2 (stereo not given) |  | 3.24 |
| Cn1c(NC2=NC3(CCCC3)C3=C(CCCC3=O)N2)nc2ccccc21 |  | 3.5 |
| O=C1CCCC2=C1C(c1ccc(F)cc1)N=C(Nc1nc3ccccc3o1)N2 (stereo not given) |  | -5.82 |
| O=C1CCCC2=C1C(c1cccc(F)c1)N=C(Nc1nc3ccccc3o1)N2 (stereo not given) |  | -24.3 |
| O=C1CCCC2=C1C(c1[nH]ncc1Cl)N=C(Nc1cccnc1)N2 (stereo not given) |  | 0.256 |
| Cc1ccc(C2N=C(Nc3nc4ccccc4o3)NC3=C2C(=O)CCC3)cc1 (stereo not given) |  | -4.94 |
| CC1=C(C(=O)Nc2ccon2)C2(CCCC2)N=C(Nc2nc3ccccc3o2)N1 | 17.2 µM (active) |  |
| O=C1CCCC2=C1C(c1[nH]ncc1Cl)NC(=NCc1ncc[nH]1)N2 (stereo not given) |  | 1.65 |
| O=C1CCCC2=C1C(c1[nH]ncc1Cl)NC(=NCc1ccccc1)N2 (stereo not given) |  | 1.45 |
| O=C1CC(c2ccccc2)CC2=C1C1(CCCC1)N=C(Nc1nc3ccccc3o1)N2 (stereo not given) |  | -1.13 |
